This note sets out measurements from PubChem BioAssay (Tox21).

Values without a mark were called inactive. Records with an inconclusive call do not appear. Calls of active or inactive are those of the source. Unless noted, calls come from the whole dose curve; as a rule, active = well fitted curve in the direction sought with a large enough effect in the repeat runs; inconclusive = weak or mixed curves; inactive = no such curve, though single readings can be large; an effect the other way counts as inactive or inconclusive.

Experiment [1] can be described thus: qHTS assay to identify small molecule agonists of the sonic hedgehog signaling (Shh) pathway (AID 1259368; calls by dose curve;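 note: NIH/3T3-derived 3T3Gli1-Luc cells carrying a stable Gli1-driven firefly luciferase reporter; series mostly up to about 92 µM; nearly all actives have a fitted effect of over 15% in size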). The gist of the method: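 Stable NIH/3T3 Gli1-Luc reporter clone; 24 hr cpd exposure after a 4 hr settling period; luminescence endpoint.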
Experiment [2] can be described thus: qHTS assay to identify small molecule agonists of the androgen receptor (AR) signaling pathway in the presence of an antagonist - cell viability counter screen (AID 1259379).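 Note: MDA-kb2 human breast cancer cells carrying an MMTV luciferase reporter; series mostly up to about 92 µM; nearly all actives have a fitted effect of over 25% in size.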 The gist of the method: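 Counter screen for cell viability run in parallel with the AR agonist-mode luciferase assay. MDA-kb2 cells were co-treated with nilutamide (3.0uM final) and compounds, then incubated 16 hr at 37C, and CellTiter-Fluor fluorescence was measured.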

The nature of experiment [3]: qHTS assay to identify small molecule agonists of the estrogen receptor beta (ER-beta) signaling pathway - cell viability counter screen (AID 1259380). Note: nearly all actives have a fitted effect of over 30% in size. A digest of the protocol: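 In this qHTS counter screen, HEK293T cells carrying an ER-beta/UAS beta-lactamase reporter, grown in 2% charcoal-stripped FBS, received compound for 16 hr; ATP-based CellTiter-Glo luminescence was then read after 30 min at room temperature.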

Experiment [4] can be described thus: qHTS assay to identify small molecule antagonists of the estrogen receptor beta (ER-beta) signaling pathway - cell viability counter screen (AID 1259382). Note: series mostly up to about 92 µM; nearly all actives have a fitted effect of over 55% in size. The gist of the method:
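HEK293T ER-beta-UAS-bla, 2% charcoal-stripped FBS; compounds + 1nM E2 16 hr 37C; CellTiter-Glo luminescence, 30 min RT.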

Experiment [5] can be described thus: qHTS assay to identify small molecule agonists or antagonists of the thyroid stimulating hormone receptor (TSHR) signaling pathway - wild type cell line counter screen (AID 1259384; calls by dose curve). A digest of the protocol: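 Counter screen in untransfected Hek293: compounds (15-point titration, triplicate) plus phosphodiesterase inhibitor Ro20-1724 added after 18 h plating; 30 min RT. Intracellular cAMP via competitive d2/cryptate immunoassay, 1 h incubation.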

For experiment [6], the target named is Thyrotropin receptor (Homo sapiens) (UniProt P16473). In words: qHTS assay to identify small molecule antagonists of the thyroid stimulating hormone receptor (TSHR) signaling pathway (AID 1259385; calls by dose curve; note: nearly all actives have a fitted effect of over 20% in size). A digest of the protocol: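 Antagonist mode: compound-treated TSHR-expressing HEK293 cells were stimulated with 1.5 ng/mL TSH (final) in presence of Ro20-1724 for 30 min at RT. HTRF cAMP detection after 1 h; each compound tested at 15 concentrations, triplicate.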
Chain of Thyrotropin receptor (Homo sapiens) (P16473 whole entry, looked up): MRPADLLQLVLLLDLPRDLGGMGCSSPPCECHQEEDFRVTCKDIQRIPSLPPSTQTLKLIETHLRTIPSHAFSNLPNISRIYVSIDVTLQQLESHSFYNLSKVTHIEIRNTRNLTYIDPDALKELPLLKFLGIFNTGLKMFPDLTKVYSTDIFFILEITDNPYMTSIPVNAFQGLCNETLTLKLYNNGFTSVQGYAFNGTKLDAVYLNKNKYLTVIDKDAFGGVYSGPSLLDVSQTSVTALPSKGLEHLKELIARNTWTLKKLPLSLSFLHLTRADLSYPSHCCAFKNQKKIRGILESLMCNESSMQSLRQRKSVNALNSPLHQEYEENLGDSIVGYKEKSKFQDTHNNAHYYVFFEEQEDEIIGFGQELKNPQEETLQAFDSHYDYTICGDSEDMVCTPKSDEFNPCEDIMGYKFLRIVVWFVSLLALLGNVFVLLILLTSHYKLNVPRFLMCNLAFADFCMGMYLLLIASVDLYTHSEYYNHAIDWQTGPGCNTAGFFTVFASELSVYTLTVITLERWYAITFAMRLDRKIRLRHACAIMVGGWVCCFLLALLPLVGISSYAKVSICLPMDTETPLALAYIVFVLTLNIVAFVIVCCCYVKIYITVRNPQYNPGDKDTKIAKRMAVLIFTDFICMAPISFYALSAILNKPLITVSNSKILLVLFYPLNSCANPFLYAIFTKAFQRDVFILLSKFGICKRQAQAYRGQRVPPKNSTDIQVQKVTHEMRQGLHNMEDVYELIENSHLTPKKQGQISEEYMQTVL

A short description of experiment [7]: qHTS assay to identify small molecule agonists of the estrogen receptor alpha (ER-alpha) signaling pathway in the presence of an antagonist - cell viability counter screen (AID 1259386).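 Note: series mostly up to about 92 µM; cells exposed to compounds for 22 h at 37 °C before the viability read; nearly all actives have a fitted effect of over 30% in size.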 The gist of the method: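 Steps: 5-day stripped-FBS culture; seed and incubate 24hr; add ICI-182,780 (10.0nM final); pin 15-point compound titration; incubate 22hr at 37C; add CellTiter-Fluor at 21hr; read fluorescence.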

The target of experiment [8] is Progesterone receptor (Homo sapiens) (UniProt P06401). In words: qHTS assay to identify small molecule agonists of the progesterone receptor (PR) signaling pathway (AID 1346784; calls by dose curve; note: nearly all actives have a fitted effect of over 30% in size). A digest of the protocol:
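Agonist qHTS: compounds pinned onto 3,000 PR-UAS-bla HEK 293T cells per well in charcoal-stripped serum medium, 16hr at 37C, then beta-lactamase activity measured by LiveBLAzer FRET fluorescence after 2 hours at room temperature.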

Experiment [9] shares this target. In words: qHTS assay to identify small molecule antagonists of the progesterone receptor (PR) signaling pathway (AID 1346795; active = well fitted inhibition curve with a large enough effect in the signal ratio in the repeat runs, not every such curve was filed as active; the % refers to the signal ratio). A digest of the protocol: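 Antagonist mode with agonist R5020 at 1 nM final and 16 hr incubation at 37C. Reporter was beta-lactamase driven by UAS in HEK293T (PR-UAS-bla), 2% charcoal-stripped serum; signal from LiveBLAzer FRET substrate, 2 hr at room temperature.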

Experiment [10] in a line: qHTS assay to identify small molecule antagonists of the progesterone receptor (PR) signaling pathway - cell viability counter screen (AID 1346798). For activity change, negative = cytotoxicity: series mostly up to about 92 µM. Note: nearly all actives have a fitted effect of over 50% in size. Note: potency is the fitted concentration of half-maximal effect. The gist of the method: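 Cytotoxicity read as CellTiter-Glo luminescence (30 min, room temperature) in the same wells as the beta-lactamase readout. HEK293T PR-UAS-bla cells in charcoal-stripped 2% FBS received compound and R5020, then 16 h at 37C, 5% CO2.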

Experiment [11] is described as follows: qHTS assay to identify small molecule agonists of the progesterone receptor (PR) signaling pathway - cell viability counter screen (AID 1346799; calls by dose curve; note: nearly all actives have a fitted effect of over 45% in size). A digest of the protocol:
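Cytotoxicity measured by CellTiter-Glo luminescence (30 min, RT) in the same wells as the PR beta-lactamase agonist read. Those HEK293T cells had 16 h compound treatment at 37 C in 2% charcoal-stripped FBS medium.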

The nature of experiment [12]: qHTS assay to identify small molecule antagonists of the TGF-beta/Smad signaling pathway - cell viability counter screen (AID 1346824). Note: nearly all actives have a fitted effect of over 50% in size. The gist of the method:
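Cytotoxicity counter-screen run in the same wells as the beta-lactamase Smad reporter read: CellTiter-Glo luminescence after 30 min at room temperature. HEK 293T SBE-bla cells had 5 hr compound exposure at 37 C with TGF-beta1 (0.25 ng/mL stock).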

Experiment [13] in a line: qHTS assay to identify small molecule agonists of the TGF-beta/Smad signaling pathway - cell viability counter screen (AID 1346829). Note: top concentration of the series differs between compounds; nearly all actives have a fitted effect of over 45% in size. A digest of the protocol: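 Tox21 qHTS format: SBE-bla HEK 293T cells treated with DMSO-dissolved compounds for 5 hr; CellTiter-Glo luminescence after 30 min at room temperature.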
The nature of experiment [14]: qHTS assay to identify small molecule agonists of the TGF-beta/Smad signaling pathway (AID 1346859; active = well fitted activation curve with a large enough effect in the signal ratio in the repeat runs, not every such curve was filed as active; the % refers to the signal ratio; note: series mostly up to about 77 µM). The gist of the method: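 Fluorescence (ex 405 nm; em 460 and 530 nm) was read 2 h after LiveBLAzer FRET substrate at RT. The preceding compound treatment of overnight-plated SBE-bla HEK293T cells lasted 5 h at 37 C.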
The target of experiment [15] is Estrogen receptor (Homo sapiens) (UniProt P03372). In words: qHTS assay to identify small molecule agonists of the estrogen receptor alpha (ER-alpha) signaling pathway in the presence of an antagonist (AID 1259383; calls by dose curve; note: top concentration of the series differs between compounds; nearly all actives have a fitted effect of over 15% in size). The gist of the method:
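ER-alpha agonism measured under antagonist challenge: 10.0nM ICI-182,780 (final) plus compound, 15 concentrations, 22hr, VM7Luc4E2 ERE-luciferase cells. Read by luminescence.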

Experiment [16] addresses Thyrotropin-releasing hormone receptor (Homo sapiens) (UniProt P34981). Put plainly: qHTS assay to identify small molecule antagonists of the thyrotropin-releasing hormone receptor (TRHR) signaling pathway (AID 1346877; active = well fitted inhibition curve with a large enough effect in the repeat runs, not every such curve was filed as active; note: series mostly up to about 51 µM). The gist of the method: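 Human TRHR in HEK293 cells; inhibition of the intracellular calcium rise triggered by 1 nM TRH was followed by fluorescence over 3 min. Compounds were run at 15 concentrations, three replicates each.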

The target of experiment [17] is Estrogen receptor beta (Homo sapiens) (UniProt Q92731). In words: qHTS assay to identify small molecule agonists of the estrogen receptor beta (ER-beta) signaling pathway (AID 1259377; active = well fitted activation curve with a large enough effect in the signal ratio in the repeat runs, not every such curve was filed as active; the % refers to the signal ratio). A digest of the protocol: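 Ratiometric beta-lactamase FRET read-out came after 2 h substrate loading at room temperature. It followed 16 h compound treatment at 37C of GripTite HEK293T cells carrying a UAS-bla reporter, plated in 2% charcoal-stripped FBS medium.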
Chain of Estrogen receptor beta (Homo sapiens) (Q92731 whole entry, looked up): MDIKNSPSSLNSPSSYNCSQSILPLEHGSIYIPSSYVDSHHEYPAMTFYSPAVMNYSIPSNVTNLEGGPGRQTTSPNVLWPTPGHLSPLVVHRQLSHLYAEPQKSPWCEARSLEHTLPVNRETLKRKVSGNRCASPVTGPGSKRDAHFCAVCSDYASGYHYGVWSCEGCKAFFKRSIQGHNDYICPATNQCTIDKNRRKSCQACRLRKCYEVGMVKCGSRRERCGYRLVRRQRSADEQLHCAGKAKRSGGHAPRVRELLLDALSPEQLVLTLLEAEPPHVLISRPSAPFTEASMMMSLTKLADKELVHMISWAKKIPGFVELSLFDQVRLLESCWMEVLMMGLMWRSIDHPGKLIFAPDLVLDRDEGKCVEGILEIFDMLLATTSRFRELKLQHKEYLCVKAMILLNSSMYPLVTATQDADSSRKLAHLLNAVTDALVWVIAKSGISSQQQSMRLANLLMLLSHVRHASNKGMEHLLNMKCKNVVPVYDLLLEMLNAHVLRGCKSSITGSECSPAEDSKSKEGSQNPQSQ

Experiment [18] shares this target. Put plainly: qHTS assay to identify small molecule antagonists of the estrogen receptor beta (ER-beta) signaling pathway (AID 1259378; active = well fitted inhibition curve with a large enough effect in the signal ratio in the repeat runs, not every such curve was filed as active; the % refers to the signal ratio). The gist of the method:
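Antagonist mode: compounds added to beta-lactamase reporter HEK293T ER-beta-UAS cells stimulated with E2 (1nM final), 16 hr at 37C. LiveBLAzer B/G FRET substrate, 2 hours room temperature, fluorescence read-out.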

Experiment [19] concerns the target Androgen receptor (Homo sapiens) (UniProt P10275). Put plainly: qHTS assay to identify small molecule agonists of the androgen receptor (AR) signaling pathway in the presence of an antagonist (AID 1259381; calls by dose curve; note: nearly all actives have a fitted effect of over 15% in size). A digest of the protocol:
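AR antagonist background: nilutamide 3.0uM final. Cell line: MDA-kb2, MMTV-driven luciferase, responsive to both AR and GR. Exposure 16hr, 37C, no CO2; ONE-Glo luminescence.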
% is set by controls: 0 for no effect and ±100 for the full control effect.

Chain of Progesterone receptor (Homo sapiens) (P06401 whole entry, looked up): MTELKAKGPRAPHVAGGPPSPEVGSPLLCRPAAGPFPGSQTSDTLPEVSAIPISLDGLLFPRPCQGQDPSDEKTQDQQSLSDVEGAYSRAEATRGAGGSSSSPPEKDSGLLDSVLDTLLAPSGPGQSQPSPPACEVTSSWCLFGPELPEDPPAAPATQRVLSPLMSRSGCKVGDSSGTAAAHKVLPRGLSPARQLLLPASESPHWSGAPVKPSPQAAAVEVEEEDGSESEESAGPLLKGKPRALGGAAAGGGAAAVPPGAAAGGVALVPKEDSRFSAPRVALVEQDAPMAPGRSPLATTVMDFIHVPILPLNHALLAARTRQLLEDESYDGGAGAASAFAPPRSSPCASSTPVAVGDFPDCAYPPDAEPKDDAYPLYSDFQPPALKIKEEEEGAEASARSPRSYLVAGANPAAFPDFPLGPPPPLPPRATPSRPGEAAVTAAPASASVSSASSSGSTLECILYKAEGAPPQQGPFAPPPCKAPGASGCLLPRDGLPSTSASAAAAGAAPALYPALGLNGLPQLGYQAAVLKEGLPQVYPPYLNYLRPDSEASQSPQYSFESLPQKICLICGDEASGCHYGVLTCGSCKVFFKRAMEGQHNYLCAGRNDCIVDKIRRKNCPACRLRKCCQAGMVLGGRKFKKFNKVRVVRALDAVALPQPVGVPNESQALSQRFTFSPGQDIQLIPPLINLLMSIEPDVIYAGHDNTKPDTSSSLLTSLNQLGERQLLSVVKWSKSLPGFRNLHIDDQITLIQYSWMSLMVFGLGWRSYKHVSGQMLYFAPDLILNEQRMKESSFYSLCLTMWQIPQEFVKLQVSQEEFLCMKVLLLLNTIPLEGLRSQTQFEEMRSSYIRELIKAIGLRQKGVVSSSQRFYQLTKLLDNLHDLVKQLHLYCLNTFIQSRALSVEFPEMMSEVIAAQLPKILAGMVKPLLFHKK
Chain of Estrogen receptor (Homo sapiens) (P03372 whole entry, looked up): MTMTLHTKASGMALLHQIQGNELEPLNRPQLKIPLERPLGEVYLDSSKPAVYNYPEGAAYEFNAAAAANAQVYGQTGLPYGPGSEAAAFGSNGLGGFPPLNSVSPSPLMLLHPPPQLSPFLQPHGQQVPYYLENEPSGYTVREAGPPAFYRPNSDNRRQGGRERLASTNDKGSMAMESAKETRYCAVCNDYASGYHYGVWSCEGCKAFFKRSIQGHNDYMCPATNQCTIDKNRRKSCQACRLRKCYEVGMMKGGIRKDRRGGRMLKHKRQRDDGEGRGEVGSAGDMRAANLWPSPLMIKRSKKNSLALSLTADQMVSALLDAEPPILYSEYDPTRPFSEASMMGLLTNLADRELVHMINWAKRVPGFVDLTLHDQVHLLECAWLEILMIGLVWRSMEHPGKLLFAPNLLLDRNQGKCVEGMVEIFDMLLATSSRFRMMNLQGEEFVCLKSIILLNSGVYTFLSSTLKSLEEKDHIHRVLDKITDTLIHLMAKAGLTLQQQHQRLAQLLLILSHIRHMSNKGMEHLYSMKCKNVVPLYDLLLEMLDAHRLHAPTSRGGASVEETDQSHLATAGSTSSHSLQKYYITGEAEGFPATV
Chain of Thyrotropin-releasing hormone receptor (Homo sapiens) (P34981 whole entry, looked up): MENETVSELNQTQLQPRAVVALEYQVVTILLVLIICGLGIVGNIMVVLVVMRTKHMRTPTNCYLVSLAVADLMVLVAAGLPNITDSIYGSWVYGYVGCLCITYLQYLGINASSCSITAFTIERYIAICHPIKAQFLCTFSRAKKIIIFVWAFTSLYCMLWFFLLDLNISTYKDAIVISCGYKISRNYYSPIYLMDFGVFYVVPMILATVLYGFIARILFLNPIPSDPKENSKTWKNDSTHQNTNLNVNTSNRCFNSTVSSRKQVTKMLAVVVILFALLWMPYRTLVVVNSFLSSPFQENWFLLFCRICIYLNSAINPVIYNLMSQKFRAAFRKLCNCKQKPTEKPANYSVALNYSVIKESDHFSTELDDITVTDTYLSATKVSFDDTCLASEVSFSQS
Chain of Androgen receptor (Homo sapiens) (P10275 whole entry, looked up): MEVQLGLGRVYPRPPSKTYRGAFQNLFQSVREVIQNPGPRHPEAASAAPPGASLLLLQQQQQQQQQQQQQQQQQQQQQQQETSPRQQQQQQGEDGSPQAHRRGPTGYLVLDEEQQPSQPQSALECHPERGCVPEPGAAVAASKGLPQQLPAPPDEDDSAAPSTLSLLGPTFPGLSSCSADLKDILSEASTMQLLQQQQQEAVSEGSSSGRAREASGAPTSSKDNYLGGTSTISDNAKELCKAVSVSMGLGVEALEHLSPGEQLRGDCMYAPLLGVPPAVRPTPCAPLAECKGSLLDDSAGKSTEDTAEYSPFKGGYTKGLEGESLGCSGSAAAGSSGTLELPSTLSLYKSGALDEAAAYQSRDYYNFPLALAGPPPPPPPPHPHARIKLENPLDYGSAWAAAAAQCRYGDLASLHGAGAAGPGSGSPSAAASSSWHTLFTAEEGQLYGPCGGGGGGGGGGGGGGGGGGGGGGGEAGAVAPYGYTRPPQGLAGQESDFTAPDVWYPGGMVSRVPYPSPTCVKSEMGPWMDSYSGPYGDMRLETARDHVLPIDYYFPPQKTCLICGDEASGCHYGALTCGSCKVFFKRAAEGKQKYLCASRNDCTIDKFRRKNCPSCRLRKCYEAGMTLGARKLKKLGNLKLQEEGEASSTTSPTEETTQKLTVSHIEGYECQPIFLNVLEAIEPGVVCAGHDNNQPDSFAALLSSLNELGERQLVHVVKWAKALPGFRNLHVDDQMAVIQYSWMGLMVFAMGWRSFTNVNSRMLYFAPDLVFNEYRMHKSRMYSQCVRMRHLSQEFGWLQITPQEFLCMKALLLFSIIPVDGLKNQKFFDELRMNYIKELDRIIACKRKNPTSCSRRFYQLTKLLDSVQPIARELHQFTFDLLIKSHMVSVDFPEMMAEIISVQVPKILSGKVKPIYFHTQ

Take `C[N+](C)(C)CC(O)CC(=O)[O-]` (stereo not given): the call in experiment [1], in experiment [5], in experiment [13] and in experiment [14] was inactive. The Potency entry in [2], in experiment [3], in [4], in experiment [6], in experiment [7] and in experiment [8] was “inactive” throughout. In addition, the Potency result in experiment [9], in [10], in experiment [11] and in experiment [12] was “inactive” each time.

For `CO[Si](CCCOCC1CO1)(OC)OC` (stereo not given), the outcome in [1] and in [13] was inactive. The Potency entry in [2], in [3], in experiment [4], in experiment [15], in experiment [7] and in experiment [8] was “inactive” in each case. For the same compound, the Potency result in experiment [9], in experiment [10], in experiment [11] and in experiment [12] was “inactive” in each case.

In the case of `CCCCCCCCCCCC`, the call in experiment [1], in experiment [5], in experiment [13] and in [16] was inactive. In addition, the Potency entry in experiment [2], in experiment [3], in [4], in experiment [6], in experiment [7] and in experiment [8] was “inactive” throughout. Moreover, the Potency entry in experiment [11] and in experiment [12] was “inactive” in each case. The Potency in experiment [10] is 68.6 µM (active).

Regarding `OC[C@]1(O)OC[C@@H](O)[C@H](O)[C@@H]1O`, the result in [1], in experiment [5], in experiment [13] and in experiment [14] was inactive. Further, the Potency entry in experiment [2], in experiment [3], in experiment [4], in experiment [6], in experiment [7] and in [8] was “inactive” in each case. Also, the Potency entry in experiment [9], in experiment [10], in experiment [11] and in experiment [12] was “inactive” each time.

`CC(C)CNCC(C)C`: the call in experiment [1], in [17], in experiment [18], in [5], in experiment [13] and in experiment [14] was inactive. In experiment [16], the outcome was inactive. In addition, the Potency result in experiment [2], in [3], in experiment [4], in experiment [6], in experiment [7] and in experiment [8] was “inactive” each time. Also, the Potency entry in [9], in experiment [10], in [11] and in experiment [12] was “inactive” throughout.

`Cc1cccn2c(=O)c(-c3nnn[nH]3)cnc12`: the activity change in experiment [1] was 0.228% [at 18.9 µM]. The outcome in [17] was inactive. Also, in experiment [18], the activity, negative = inhibition was 3.16% [at 19 µM]. Also, the activity change, negative = cytotoxicity in experiment [2] is 1.69% [at 19 µM]; in experiment [4] it was -8.96% [at 19 µM]; in experiment [7] it was 5.01% [at 19 µM]; in [11] it was 11.1% [at 19 µM]; in experiment [13], 2.08% [at 15.8 µM]. Moreover, the values for the activation in experiment [15], in experiment [8] and in experiment [14] were -1.22% [at 19 µM], 2.07% [at 19 µM] and -4.24% [at 15.8 µM], respectively. Further, the cAMP activity change in experiment [5] was -0.907% [at 18.9 µM]. The activity change, negative = inhibition in experiment [6] is -4.29% [at 19 µM]. In addition, the Potency result in [9] and in [10] was “inactive” each time. Moreover, in experiment [12], the viability change, negative = cytotoxic is 3.02% [at 15.8 µM].

As for `N[C@@H](C(=O)N[C@@H]1C(=O)N2C(C(=O)O)=C(Cl)CS[C@H]12)c1ccccc1`, in [1], the activity change was -0.56% [at 8.39 µM]. For the same compound, the activity change, negative = cytotoxicity is -6.11% [at 8.39 µM] in [2]; 2.28% [at 8.39 µM] in experiment [3]; 5.71% [at 8.39 µM] in [4]; -0.6% [at 8.39 µM] in experiment [7]; 1.94% [at 8.39 µM] in experiment [10]; -11.1% [at 8.39 µM] in experiment [11]. The activation is 0.817% [at 8.39 µM] in experiment [15], 0.163% [at 8.39 µM] in experiment [8] and 1.83% [at 6.97 µM] in experiment [14]. For the same compound, in [5], the cAMP activity change is -1.5% [at 8.39 µM]. Besides, the activity change, negative = inhibition in [6] is 1.57% [at 8.39 µM]; in experiment [9], 5.57% [at 8.39 µM]. Besides, the viability change, negative = cytotoxic in [12] is -15% [at 6.97 µM]. Moreover, the activity, negative = inhibition in experiment [16] was 1.85% [at 4.65 µM].

Take `CCOC(=O)c1c(C)n(C)c2ccc(O)cc12`: the call in experiment [1], in experiment [5], in experiment [13], in experiment [14] and in experiment [16] was inactive. Moreover, the Potency result in [2], in experiment [19], in experiment [4], in experiment [6], in experiment [7] and in [8] was “inactive” throughout. Also, the Potency result in experiment [9], in experiment [10], in experiment [11] and in experiment [12] was “inactive” in each case.

As for `COc1ccc(CCN(C)CCCC(C#N)(c2cc(OC)c(OC)c(OC)c2)C(C)C)cc1OC` (stereo not given), the result in experiment [1], in experiment [17], in experiment [18], in experiment [5] and in [14] was inactive. The Potency entry in experiment [2], in experiment [3], in experiment [4], in [8], in experiment [9] and in experiment [10] was “inactive” each time. Moreover, the Potency entry in [11] and in [12] was “inactive” throughout.

As to `CCCN(CCC)CCc1cccc2c1CC(=O)N2`, the call in experiment [1], in experiment [17], in [18], in experiment [5], in experiment [13] and in experiment [16] was inactive. Besides, the Potency result in experiment [2], in experiment [3], in [4], in experiment [6], in experiment [7] and in experiment [8] was “inactive” throughout. The Potency entry in experiment [9], in experiment [10], in experiment [11] and in [12] was “inactive” each time.
